Results on 44 molecules are retold here after the antibiotic and cytotoxicity screens of Wong et al. (2023).

Hit rate of the full screen: of about 39,000 compounds, about 1,500 (3.8%) were called active. The sample holds actives, similar compounds and a random draw of the others, so the mix is not that of the screen.

This assay relates to HSkMC (human skeletal muscle cells). The assay can be described thus: cytotoxicity call (relative viability < 0.9). The note with it: 10 µM.
Take `O=C(C[C@@H]1CC[C@H]2[C@@H](COC[C@@H](O)CN2S(=O)(=O)c2cccc(Cl)c2)O1)NCCCN1CCOCC1`: the cytotoxicity call was “inactive”. The entry for `COC(=O)c1c2oc(c1C(=O)OC)C(=O)N[C@@H](Cc1ccccc1)Cn1cc(nn1)[C@@H](Cc1ccccc1)NC(=O)N[C@H](CO)CC2` is “inactive”; for `COc1ccc(NC(=O)Nc2ccc3c(c2)C(=O)N([C@H](C)CO)C[C@@H](C)[C@H](CN(C)S(=O)(=O)c2c(C)noc2C)OCCCC[C@@H](C)O3)cc1` it is “inactive”; for `COC(=O)COc1nsnc1N1CCOCC1` it is “inactive”. As for `C[C@@H]1CN([C@H](C)CO)C(=O)c2cc(-c3cccc(C#N)c3)cnc2O[C@H]1CN(C)C(=O)c1cnccn1`, the entry is “inactive”.

As to `C[C@H]1CN([C@@H](C)CO)C(=O)c2cc(NC(=O)Cn3cnnn3)ccc2O[C@H]1CN(C)C(=O)Nc1ccc(C(F)(F)F)cc1`, the cytotoxicity call was “inactive”. The entry for `COc1ccc(S(=O)(=O)Nc2cccc3c2O[C@@H](CN(C)CC2CC2)[C@@H](C)CN([C@H](C)CO)C3=O)cc1` is “inactive”; for `COc1ccc(S(=O)(=O)Nc2ccc3c(c2)C(=O)N([C@@H](C)CO)C[C@H](C)[C@@H](CN(C)S(=O)(=O)c2cccs2)O3)cc1` it is “inactive”. The entry for `Cn1cnc(S(=O)(=O)N2C[C@@H](O)COC[C@@H]3O[C@H](CC(=O)NCc4cccc(F)c4)CC[C@H]32)c1` is “inactive”; for `CC(C)[Si](C#CCCCC#N)(O[C@H](c1ccccc1)c1cn(Cc2cccc(Cl)c2)nn1)C(C)C` it is “inactive”; for `CN(C)CC#Cc1ccc([C@H]2[C@@H](CO)N3CCCCN(C(=O)CN(C)C)C[C@H]23)cc1` it is “inactive”. As for `COc1cc2c(cc1OC)CN(C(=O)[C@H]1[C@@H]3C(=O)O[C@@H](c4ccccc4)[C@@H](c4ccccc4)N3[C@@H](c3ccc(O)cc3)[C@]13C(=O)Nc1ccccc13)CC2`, the entry is “inactive”. Take `O=C1CNC(=O)N1C1CCNCC1`: the cytotoxicity call was “inactive”.

Turning to `O=C(NCc1csnn1)c1csnn1`, the cytotoxicity call was “inactive”.

As to `C[C@@H]1CCCCO[C@@H](CN(C)Cc2ccc(C(F)(F)F)cc2)[C@H](C)CN([C@H](C)CO)C(=O)c2cc(NS(=O)(=O)c3ccc(F)cc3)ccc2O1`, the cytotoxicity call was “inactive”. As for `C[C@H]1CN([C@@H](C)CO)C(=O)c2cc(NC(=O)Nc3cccc4ccccc34)ccc2O[C@@H]1CN(C)S(=O)(=O)c1cccs1`, the entry is “inactive”; as for `C[C@@H]1CCCCO[C@@H](CN(C)C(=O)NC2CCCCC2)[C@H](C)CN([C@@H](C)CO)C(=O)c2cc(NC(=O)Nc3ccccc3)ccc2O1`, “inactive”. The entry for `C[C@@H]1CN([C@@H](C)CO)C(=O)Cc2cc(NC(=O)Nc3ccccc3)ccc2O[C@@H]1CN(C)Cc1ccc(Cl)c(Cl)c1` is “active”. Regarding `Cl.N=C(N)NC(=N)N1CCOCC1`, the cytotoxicity call is “inactive”.

Turning to `COc1ccc(S(=O)(=O)Nc2ccc3c(c2)C(=O)N([C@@H](C)CO)C[C@H](C)[C@@H](CN(C)C(=O)Nc2ccc4c(c2)OCO4)OCCCC[C@H](C)O3)cc1`, the cytotoxicity call was “inactive”. Turning to `CCOC(=O)[C@H]1C/C=C/C[C@H](C(=O)OCC)C(=O)O[C@H]2[C@@H](OC)O[C@H](CO)[C@@H](OC(=O)c3c(OC)cccc3OC)[C@@H]2OC1=O`, the cytotoxicity call was “inactive”.

Turning to `COc1ccc(S(=O)(=O)Nc2cccc3c2O[C@@H](CN(C)S(=O)(=O)c2cn(C)cn2)[C@H](C)CN([C@H](C)CO)C3=O)cc1`, the cytotoxicity call is “inactive”. Consider `CN1C(=O)C[C@H](C(=O)O)[C@H]1c1cccnc1`, for which the cytotoxicity call is “inactive”. As for `C=CCC1C=C(C)CC(C)CC(OC)C2OC(O)(C(=O)C(=O)N3CCCCC3C(=O)OC(C(C)=CC3CCC(O)C(OC)C3)C(C)C(O)CC1=O)C(C)CC2OC` (centres undefined), the entry is “inactive”.

As for `C=C[C@](C)(O)CC/C=C(\C)C(=O)O[C@@H]1[C@@H](O[C@@](C)(C=C)CC/C=C(\C)C(=O)O[C@H]2C[C@@]3(C(=O)O[C@H]4OC[C@@H](O[C@H]5O[C@@H](CO)[C@@H](O)[C@@H](O[C@H]6O[C@@H](CO)[C@@H](O[C@H]7O[C@@H](CO)[C@@H](O)[C@@H](O)[C@@H]7O)[C@@H](O)[C@@H]6O)[C@@H]5O)[C@@H](O)[C@@H]4O)[C@@H](O)C[C@@]4(C)C(=CC[C@H]5[C@@]6(C)CC[C@@H](O[C@H]7O[C@@H](CO)[C@@H](O[C@H]8O[C@@H](CO)[C@@H](O)[C@@H](O[C@H]9OC[C@@H](O)[C@@H](O)[C@@H]9O)[C@@H]8O)[C@@H](O)[C@@H]7O)C(C)(C)[C@@H]6CC[C@@]54C)[C@@H]3CC2(C)C)OC[C@@H](O)[C@H]1O`, the cytotoxicity call is “active”.

Consider `CCC(=O)N[C@H]1C=C[C@H](CC(=O)OC)O[C@@H]1CO`, for which the cytotoxicity call was “inactive”. As for `CC1(C)CCC2(C(=O)O)CCC3(C)C(=CCC4C5(C)CCC(O)C(C)(C)C5CCC43C)C2C1` (centres undefined), the entry is “inactive”. `C[C@H](CO)N1C[C@H](C)[C@@H](CN(C)S(=O)(=O)c2ccc(Oc3ccccc3)nc2)OCc2cn(nn2)CCCC1=O`: the cytotoxicity call was “inactive”. As for `C[C@H]1CN([C@@H](C)CO)C(=O)c2c(c3ccccc3n2C)-c2ccccc2CO[C@@H]1CN(C)Cc1ccc(C(F)(F)F)cc1`, the cytotoxicity call was “inactive”. As for `C[C@H]1CN([C@@H](C)CO)C(=O)Cc2cc(NS(=O)(=O)c3cn(C)cn3)ccc2O[C@H]1CN(C)S(=O)(=O)c1ccc(Cl)cc1`, the entry is “inactive”; as for `C[C@@H]1CCCCO[C@H](CN(C)C(=O)c2ccccc2)[C@H](C)CN([C@@H](C)CO)C(=O)c2cc(NC(=O)CCCCCC(=O)Nc3ccccc3N)ccc2O1`, “inactive”. As for `C[C@H]1CN([C@@H](C)CO)C(=O)c2cccc(NC(=O)Nc3ccc4c(c3)OCO4)c2O[C@@H]1CN(C)C(=O)Nc1cccc2ccccc12`, the entry is “inactive”. With `CC(C)C[C@H](NC(=O)[C@@H](Cc1c[nH]c2ccccc12)NC(=O)[C@H](Cc1ccc(O)cc1)NC(=O)[C@H](CO)NC(=O)[C@H](Cc1c[nH]c2ccccc12)NC(=O)[C@H](Cc1cnc[nH]1)NC(=O)[C@@H]1CCC(=O)N1)C(=O)N[C@@H](CCCNC(=N)N)C(=O)N1CCC[C@H]1C(=O)NCC(N)=O`, the cytotoxicity call is “inactive”. As for `CO[C@H](CN(C)S(=O)(=O)c1cccc(Cl)c1)[C@@H](C)CN([C@@H](C)CO)S(=O)(=O)c1cccc(Cl)c1`, the entry is “inactive”. As for `COc1cc2c(=O)c(-c3ccc4c(c3)OCO4)coc2c2c1OC(C)(C)C=C2`, the entry is “inactive”; as for `C[C@H](CO)N1C[C@H](C)[C@@H](CN(C)S(=O)(=O)c2cn(C)cn2)Oc2ccc(NC(=O)CCC(F)(F)F)cc2CC1=O`, “inactive”; as for `C[C@@H]1CN([C@@H](C)CO)C(=O)c2cc(NC(=O)Nc3ccc(F)cc3)ccc2O[C@@H]1CN(C)Cc1ccc(C(F)(F)F)cc1`, “active”. As for `O=C(C[C@H]1C[C@H]2c3cc(NC(=O)Nc4ccccc4F)ccc3O[C@H]2[C@@H](CO)O1)NCc1ccc(Oc2ccccc2)cc1`, the entry is “active”; as for `C=CCN1C(=O)[C@@]2(O[C@@H](CCO)[C@H]([Si](C)(C)c3ccc(OC)cc3)[C@H]2C)c2cc(N(C=O)c3ccccc3)ccc21`, “active”. On to `O=C(C[C@@H]1CC=CC[C@@H](Cc2ccc(F)cc2)C(=O)OC[C@H](Cc2c[nH]c3ccccc23)NC1=O)NCCO`, for which the cytotoxicity call is “inactive”.

Consider `CC1CC=CC=CC=CC=CC(OC2OC(C)C(O)C(N)C2O)CC2OC(O)(CC(O)CC3OC3C=CC(=O)O1)CC(O)C2C(=O)O` (centres undefined), for which the cytotoxicity call is “inactive”. As to `C[C@H]1CN([C@@H](C)CO)C(=O)Cc2cc(NC(=O)Nc3ccc(F)cc3)ccc2O[C@H]1CN(C)Cc1ccc(C(=O)Nc2ccccc2N)cc1`, the cytotoxicity call is “active”.

As to `Cc1noc(C)c1NC(=O)N(C)C[C@H]1Oc2ccc(NS(=O)(=O)c3cccs3)cc2CC(=O)N([C@@H](C)CO)C[C@H]1C`, the cytotoxicity call was “inactive”. For the molecule `CC(=O)[C@]1(N)Cc2c(O)c3c(c(O)c2[C@@H](O[C@H]2C[C@H](O)[C@H](O)CO2)C1)C(=O)c1ccccc1C3=O`, the cytotoxicity call is “active”.
